About 13,000 (27%) of roughly 48,000 compounds showed an effect of 50% or more. Some of the results follow.
What follows are compounds tested on Wolbachia pipientis (assay: Anti-Wolbachia Cell-Based Screen). Settings: 5 µM.
Type: functional
Design: scale not given: in the data most compounds retested in dose-response had high values

For `Cc1nccc(N[C@H]2CN(CCC(=O)NC3CCCC3)C[C@@H]2C2CC2)n1`, which “Percent Effect” value is on record?
The value was -19.22%.

Which “Percent Effect” value does the source give for `Cc1csc(C2CCCCN2C(=O)COCc2nc(C)no2)n1` (configuration not stated) here?
Its value is -7.815%.

For `Cc1nn(C)c(C)c1C1COCCN1C(=O)c1ccccc1` (configuration not stated), which “Percent Effect” value is on record?
Its value is -4.407%.

How did the “Percent Effect” value turn out when `CN1CCOCC12CCN(Cc1nccs1)CC2` was run?
The value was 7.326%.

How did the “Percent Effect” value turn out when `COc1ccccc1N1CCC(N2CCOC(C(F)(F)F)C2)CC1` (configuration not stated) was run?
The value was 10.11%.

Which “Percent Effect” value does the source give for `CC(C)(C(=O)N1CCC(C(N)=O)C1)c1ccccc1F` (configuration not stated) here?
The value was 2.701%.

For `COC(=O)C(c1cc(F)ccc1F)N(C)C(=O)c1cccnc1O` (configuration not stated), which “Percent Effect” value is on record?
Its value is 1.784%.

With `CC(=O)N1C[C@H]2CCCN(Cc3ccc(C)o3)[C@H]2C1.O=C(O)C(F)(F)F` as the compound, how does the “Percent Effect” value read?
The value was -21.55%.

Which “Percent Effect” value does the source give for `CCn1nc(C)c(CNC(=O)NCC(C)(O)c2ccsc2)c1C` (configuration not stated) here?
Its value is -9.413%.

How did the “Percent Effect” value turn out when `O=C(NC1CCN(c2ccccc2OC(F)F)C1)c1cccnc1` (configuration not stated) was run?
Its value is -18.54%.

Which “Percent Effect” value does the source give for `CN(C)C(=O)[C@@H]1C[C@H]2OCC[C@H]2N(CCOc2ccc(Cl)cc2)C1.O=C(O)C(F)(F)F` here?
The value was 2.849%.

`COCCC(=O)N1CC2(CCN(Cc3ccncc3)CC2)C1` was tested. Which “Percent Effect” value did it give?
Its value is 12.72%.

Which “Percent Effect” value does the source give for `NC1(CN2CCCCC2)CCCCC1` here?
Its value is 100.8%.

Which “Percent Effect” value does the source give for `O=C(CCc1cccc(Cl)c1)NS(=O)(=O)Cc1ccon1` here?
The value was -7.174%.

`Cc1nc(N2CCOCC2)nc2c1CCN(C(=O)NC1CCCC1)CC2` was tested. Which “Percent Effect” value did it give?
The value was 25.82%.

How did the “Percent Effect” value turn out when `CC(C)Cc1cc(C(=O)N2CCC[C@H]2C(=O)N2CCOCC2)on1` was run?
The value was -13.85%.

How did the “Percent Effect” value turn out when `Cc1nc(C2CCCN(C(=O)c3ccc(S(C)(=O)=O)cc3)C2)no1` (configuration not stated) was run?
Its value is 120.9%.

`CC(=O)N1CCN(CC(=O)NCCCN(C)c2ccccc2)CC1` was tested. Which “Percent Effect” value did it give?
Its value is -6.128%.

With `Cn1cc(C(=O)NC2CCN(C(=O)NCCSC(F)(F)F)CC2)cn1` as the compound, how does the “Percent Effect” value read?
The value was 19.88%.

How did the “Percent Effect” value turn out when `N#Cc1ccc(C(=O)N2CCC(c3ncc[nH]3)CC2)cn1` was run?
Its value is 118.6%.

Which “Percent Effect” value does the source give for `CC(C(=O)Nc1ccnn1C(C)C)N1CCN(Cc2ccon2)CC1` (configuration not stated) here?
The value was 9.174%.

With `Cc1ccc(C(=O)N2CCN(C(=O)NC(C)Cn3ccnc3)CC2)o1` (configuration not stated) as the compound, how does the “Percent Effect” value read?
The value was 0.8524%.

How did the “Percent Effect” value turn out when `COc1ccc(CCN2CCCC2Cn2nc(C)nc2C)cc1` (configuration not stated) was run?
Its value is -8.655%.

`CC(=O)N1CC2(CCN(Cc3ccc(Cl)cc3)CC2)Cc2ccccc21` was tested. Which “Percent Effect” value did it give?
The value was 118.6%.

Which “Percent Effect” value does the source give for `Cc1c[nH]c(CN2CCN(C)C3(CCC(=O)N(CC4CC4)CC3)C2)n1` (configuration not stated) here?
Its value is -1.954%.

How did the “Percent Effect” value turn out when `CCOc1cc(/C=C/c2ncc(C(=O)O)s2)cc(Cl)c1OC` was run?
Its value is 3.266%.

For `CC(C)CSCCN1CCCN(S(C)(=O)=O)CC1`, which “Percent Effect” value is on record?
The value was 87.23%.

Which “Percent Effect” value does the source give for `Cc1nnc(N2CCN(C(=O)NC3CC3)CC2)c(C(N)=O)c1C` here?
Its value is -22.89%.

With `CC(C)CCN(C)C(=O)c1nc(S(C)(=O)=O)n2ccccc12` as the compound, how does the “Percent Effect” value read?
The value was 1.111%.

Which “Percent Effect” value does the source give for `COc1cc(NC(=O)N(C)CC2CC2)ncn1` here?
The value was -6.401%.

How did the “Percent Effect” value turn out when `COCCN1CCC(CN(CC2CCCO2)C(=O)CCNC(C)=O)CC1` (configuration not stated) was run?
The value was -5.608%.

With `CCc1cnc(CN(C)C(=O)NC2CCN(CC3CC3)C2)s1` (configuration not stated) as the compound, how does the “Percent Effect” value read?
Its value is -7.872%.

How did the “Percent Effect” value turn out when `Cc1noc(C(C)N2CCN(c3ncnc4ccccc34)CC2)n1` (configuration not stated) was run?
Its value is -16.31%.

How did the “Percent Effect” value turn out when `CC(C)NC(=O)CCNC(=O)CCc1cc(Br)cs1` was run?
The value was -10.2%.

For `COCCn1cc(C(=O)N2CCCC2c2ccc(F)cc2)ccc1=O` (configuration not stated), which “Percent Effect” value is on record?
The value was -7.034%.

Which “Percent Effect” value does the source give for `COc1cc(C(=O)N(C)C(C)Cc2cc(C)ccn2)ccn1` (configuration not stated) here?
Its value is -2.709%.

How did the “Percent Effect” value turn out when `CC(C)(C)n1ncc2c1NC(=O)CC2c1ccccc1` (configuration not stated) was run?
The value was 1.075%.

With `CCN1Cc2ccccc2CC2(CCN(CC(=O)O)CC2)C1=O.O=C(O)C(F)(F)F` as the compound, how does the “Percent Effect” value read?
Its value is 108.1%.

How did the “Percent Effect” value turn out when `CC(CS(C)(=O)=O)N(C(=O)Nc1ccc(F)cc1F)C1CC1` (configuration not stated) was run?
Its value is 2.637%.

For `COCC(=O)N1CCCC(c2cccc(-n3ccnc3)n2)C1` (configuration not stated), which “Percent Effect” value is on record?
The value was 83.17%.

How did the “Percent Effect” value turn out when `CS(=O)(=O)NCc1n[nH]c2c1CCN(C(=O)c1ccsc1)C2` was run?
The value was -6.349%.

With `Cc1nc(-c2ccc(S(=O)(=O)N3CCSCC3)cc2)co1` as the compound, how does the “Percent Effect” value read?
Its value is -2.351%.

With `Cc1cncc(C(=O)N2CCN(c3cnn(C)c(=O)c3)CC2)c1` as the compound, how does the “Percent Effect” value read?
Its value is -23.7%.

With `CCn1ccnc1CN(C)Cc1nc(Cc2ccccc2F)no1` as the compound, how does the “Percent Effect” value read?
The value was -2.902%.

Which “Percent Effect” value does the source give for `c1coc(CN2CCC3(CC2)CC(N2CCCC2)CO3)c1` (configuration not stated) here?
The value was -47.38%.

`COCC(=O)NCc1nn(CCN2CCCC2)c(=O)c2ccccc12` was tested. Which “Percent Effect” value did it give?
The value was 112.1%.

Which “Percent Effect” value does the source give for `N#Cc1cccc(CN2CCN(C(=O)C3CCC3)[C@@H]3CS(=O)(=O)C[C@@H]32)c1` here?
The value was 2.28%.

For `COc1ccccc1C(=O)Nc1c(F)c(C(=O)NC2CCCC2)nn1C`, which “Percent Effect” value is on record?
The value was 102.6%.

How did the “Percent Effect” value turn out when `C[C@@H](NCc1cccc(Cl)c1)c1onc(-c2ccccc2)c1C(=O)O` was run?
Its value is -2.837%.

How did the “Percent Effect” value turn out when `COc1ccc(CN(C(=O)C2CCOCC2)c2ccncc2)cc1` was run?
The value was -12.74%.

How did the “Percent Effect” value turn out when `CC(O)CN1CCC(CNCc2ccccc2Br)CC1` (configuration not stated) was run?
The value was -8.503%.

How did the “Percent Effect” value turn out when `O=C(NC1CCN(c2ccccc2Br)C1)c1c[nH]nn1` (configuration not stated) was run?
The value was 111.1%.

How did the “Percent Effect” value turn out when `N#Cc1cccc(C(=O)Nc2ccc([C@@H](O)[C@H]3COCC(=O)N3)cc2)c1` was run?
The value was -8.801%.

Which “Percent Effect” value does the source give for `Cc1ccccc1C(=O)Nc1cnn(CC(=O)NC2CCCC2)c1` here?
Its value is -2.578%.

How did the “Percent Effect” value turn out when `COc1ccc(-c2cnc(NC(C)=O)[nH]2)cc1` was run?
Its value is -6.695%.

With `O=C(O)C(F)(F)F.O=C(O)[C@]12CCCN(Cc3cccs3)C[C@H]1CN(c1ncccn1)C2` as the compound, how does the “Percent Effect” value read?
The value was 1.756%.

With `COc1ccccc1-c1ccccc1CC1(C(=O)O)CCNCC1` as the compound, how does the “Percent Effect” value read?
The value was 100.9%.

For `CC(=O)N(C)C(c1cccc(F)c1)c1ccccn1` (configuration not stated), which “Percent Effect” value is on record?
The value was 87.32%.

With `CCNC(=O)[C@@H]1C[C@H](N)CN1Cc1ccc(Sc2ccc(C)cc2)o1` as the compound, how does the “Percent Effect” value read?
The value was 11.39%.

With `CC1CCCN(C(=O)Cn2cc(I)cn2)C1` (configuration not stated) as the compound, how does the “Percent Effect” value read?
Its value is 2.299%.

Which “Percent Effect” value does the source give for `CN(C)Cc1noc2c1CN(Cc1ccc[nH]1)CC2` here?
Its value is 98.7%.

Which “Percent Effect” value does the source give for `CC(C)Oc1ccc(CNC(=O)CC(F)(F)F)cc1F` here?
Its value is 4.736%.

`Cn1ccnc1CN1C[C@H](N2CCOCC2)[C@@H]2OCCC[C@@H]21.O=C(O)C(F)(F)F.O=C(O)C(F)(F)F.O=C(O)C(F)(F)F` was tested. Which “Percent Effect” value did it give?
The value was -9.409%.

`O=c1ccc(-n2ccnc2)nn1CCNS(=O)(=O)c1ccc(F)c(Cl)c1` was tested. Which “Percent Effect” value did it give?
The value was 15.65%.

With `Cn1cc(CN2CCS(=O)(=O)C(C)(C)C2)cn1` as the compound, how does the “Percent Effect” value read?
The value was 112.3%.

`O=S(=O)(CCCNC1CCc2ncnn2C1)c1ccccc1` (configuration not stated) was tested. Which “Percent Effect” value did it give?
The value was 113.7%.

`Cc1cnn(CCNCC(=O)NC(C)c2ccc3c(c2)OCCO3)c1` (configuration not stated) was tested. Which “Percent Effect” value did it give?
The value was 97.89%.
